# Experimental data published in ChEMBL document CHEMBL2218924, “A broad activity screen in support of a chemogenomic map for kinase signalling research and drug discovery” (Biochem J, 2013).
# How the values were obtained:
# [1] = target: T1, Serine/threonine-protein kinase 3 (Homo sapiens) (UniProt Q13188); details: at 1 µM
# T1 sequence (whole entry): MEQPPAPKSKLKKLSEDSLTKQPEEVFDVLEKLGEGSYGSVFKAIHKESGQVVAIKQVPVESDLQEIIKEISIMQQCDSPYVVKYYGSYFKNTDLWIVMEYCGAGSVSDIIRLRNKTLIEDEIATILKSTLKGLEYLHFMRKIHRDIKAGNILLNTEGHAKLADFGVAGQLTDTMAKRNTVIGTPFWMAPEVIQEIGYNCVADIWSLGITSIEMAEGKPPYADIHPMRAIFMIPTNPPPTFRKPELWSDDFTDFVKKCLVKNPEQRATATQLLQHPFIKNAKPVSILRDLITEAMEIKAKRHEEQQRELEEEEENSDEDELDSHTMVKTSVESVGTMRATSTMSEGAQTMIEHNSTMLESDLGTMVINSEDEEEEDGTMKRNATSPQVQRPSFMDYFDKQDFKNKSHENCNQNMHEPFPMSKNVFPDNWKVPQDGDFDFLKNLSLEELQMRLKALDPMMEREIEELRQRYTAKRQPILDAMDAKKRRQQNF
# [2] = target: T1, Serine/threonine-protein kinase 3 (Homo sapiens); details: at 10 µM
# [3] = target: Serine/threonine-protein kinase 24 (Homo sapiens) (UniProt Q9Y6E0); details: at 1 µM
# [4] = target: Serine/threonine-protein kinase 24 (Homo sapiens) (UniProt Q9Y6E0); details: at 10 µM
# [5] = target: T2, Tyrosine-protein kinase Mer (Homo sapiens) (UniProt Q12866); details: at 1 µM
# T2 sequence (whole entry): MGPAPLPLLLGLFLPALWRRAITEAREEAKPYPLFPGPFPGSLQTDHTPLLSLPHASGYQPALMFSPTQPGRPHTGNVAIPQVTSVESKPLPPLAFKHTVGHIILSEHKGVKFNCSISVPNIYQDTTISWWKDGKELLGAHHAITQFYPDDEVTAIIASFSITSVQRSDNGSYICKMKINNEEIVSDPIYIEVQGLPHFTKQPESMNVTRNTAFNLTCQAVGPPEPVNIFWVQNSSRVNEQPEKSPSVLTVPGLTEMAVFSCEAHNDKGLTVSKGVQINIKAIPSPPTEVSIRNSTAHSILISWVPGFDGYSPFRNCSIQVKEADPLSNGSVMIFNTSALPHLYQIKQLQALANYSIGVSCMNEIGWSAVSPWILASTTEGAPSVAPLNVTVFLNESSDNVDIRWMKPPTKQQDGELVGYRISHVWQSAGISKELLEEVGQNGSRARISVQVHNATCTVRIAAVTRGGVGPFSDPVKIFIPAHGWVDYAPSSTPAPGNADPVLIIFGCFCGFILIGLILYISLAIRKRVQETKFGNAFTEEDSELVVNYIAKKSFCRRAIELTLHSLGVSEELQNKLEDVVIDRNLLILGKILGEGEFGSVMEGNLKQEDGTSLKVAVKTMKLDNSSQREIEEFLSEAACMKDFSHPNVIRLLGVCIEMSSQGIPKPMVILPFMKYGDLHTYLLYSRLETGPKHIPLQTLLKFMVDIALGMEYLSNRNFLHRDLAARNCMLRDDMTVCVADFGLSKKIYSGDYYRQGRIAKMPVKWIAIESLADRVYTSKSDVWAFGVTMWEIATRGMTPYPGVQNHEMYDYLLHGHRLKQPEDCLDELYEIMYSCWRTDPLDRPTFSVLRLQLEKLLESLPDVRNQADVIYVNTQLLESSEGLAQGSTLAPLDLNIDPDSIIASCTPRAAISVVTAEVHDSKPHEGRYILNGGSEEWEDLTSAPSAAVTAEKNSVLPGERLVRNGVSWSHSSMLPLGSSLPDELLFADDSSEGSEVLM
# [6] = target: T2, Tyrosine-protein kinase Mer (Homo sapiens); details: at 10 µM
# [7] = target: Hepatocyte growth factor receptor (Homo sapiens) (UniProt P08581); details: at 1 µM
# [8] = target: Hepatocyte growth factor receptor (Homo sapiens) (UniProt P08581); details: at 10 µM
# [9] = target: MAP kinase-interacting serine/threonine-protein kinase 2 (Homo sapiens) (UniProt Q9HBH9); details: at 1 µM
# [10] = target: MAP kinase-interacting serine/threonine-protein kinase 2 (Homo sapiens) (UniProt Q9HBH9); details: at 10 µM
# [11] = target: T3, Muscle, skeletal receptor tyrosine-protein kinase (Homo sapiens) (UniProt O15146); details: at 1 µM
# T3 sequence (whole entry): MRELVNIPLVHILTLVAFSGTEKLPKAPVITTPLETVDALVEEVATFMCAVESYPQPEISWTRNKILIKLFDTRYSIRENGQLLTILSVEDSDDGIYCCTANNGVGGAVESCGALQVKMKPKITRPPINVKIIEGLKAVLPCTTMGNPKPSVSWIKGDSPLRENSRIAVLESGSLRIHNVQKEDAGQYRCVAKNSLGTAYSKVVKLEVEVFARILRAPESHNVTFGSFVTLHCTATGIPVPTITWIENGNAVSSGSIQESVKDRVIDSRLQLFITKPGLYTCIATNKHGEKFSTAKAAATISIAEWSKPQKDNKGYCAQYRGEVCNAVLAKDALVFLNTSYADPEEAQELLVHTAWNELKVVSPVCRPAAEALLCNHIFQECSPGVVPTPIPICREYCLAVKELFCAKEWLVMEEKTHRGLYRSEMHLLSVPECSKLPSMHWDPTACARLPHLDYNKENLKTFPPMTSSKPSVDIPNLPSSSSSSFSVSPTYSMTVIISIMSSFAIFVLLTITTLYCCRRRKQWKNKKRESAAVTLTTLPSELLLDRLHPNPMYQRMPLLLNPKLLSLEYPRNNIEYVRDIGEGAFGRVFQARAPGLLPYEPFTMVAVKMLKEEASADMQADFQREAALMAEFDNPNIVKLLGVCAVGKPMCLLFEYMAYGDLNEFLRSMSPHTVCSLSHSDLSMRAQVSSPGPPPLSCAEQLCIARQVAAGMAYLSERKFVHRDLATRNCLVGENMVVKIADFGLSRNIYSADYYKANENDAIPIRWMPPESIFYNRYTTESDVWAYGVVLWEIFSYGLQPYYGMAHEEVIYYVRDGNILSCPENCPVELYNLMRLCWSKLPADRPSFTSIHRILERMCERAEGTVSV
# [12] = target: T3, Muscle, skeletal receptor tyrosine-protein kinase (Homo sapiens); details: at 10 µM
# [13] = target: T4, Serine/threonine-protein kinase Nek11 (Homo sapiens) (UniProt Q8NG66); details: at 1 µM
# T4 sequence (whole entry): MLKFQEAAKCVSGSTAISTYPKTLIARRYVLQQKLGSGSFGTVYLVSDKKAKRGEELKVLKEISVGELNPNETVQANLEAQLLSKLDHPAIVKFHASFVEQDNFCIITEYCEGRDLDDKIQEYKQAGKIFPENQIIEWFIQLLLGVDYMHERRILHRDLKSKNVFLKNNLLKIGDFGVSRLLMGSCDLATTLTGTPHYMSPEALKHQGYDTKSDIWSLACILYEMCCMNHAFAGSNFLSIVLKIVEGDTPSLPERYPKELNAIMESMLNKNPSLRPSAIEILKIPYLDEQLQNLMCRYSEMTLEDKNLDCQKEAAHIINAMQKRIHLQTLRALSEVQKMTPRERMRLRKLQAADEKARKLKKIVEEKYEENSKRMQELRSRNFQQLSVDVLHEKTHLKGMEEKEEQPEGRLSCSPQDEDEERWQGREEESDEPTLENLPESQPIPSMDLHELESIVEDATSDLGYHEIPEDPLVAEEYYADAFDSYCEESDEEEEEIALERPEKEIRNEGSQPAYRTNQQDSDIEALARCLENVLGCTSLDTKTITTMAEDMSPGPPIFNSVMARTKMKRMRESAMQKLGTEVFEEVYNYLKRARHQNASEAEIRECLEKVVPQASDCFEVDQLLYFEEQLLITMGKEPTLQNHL
# [14] = target: T4, Serine/threonine-protein kinase Nek11 (Homo sapiens); details: at 10 µM
# [15] = target: T5, Serine/threonine-protein kinase Nek2 (Homo sapiens) (UniProt P51955); details: at 1 µM
# T5 sequence (whole entry): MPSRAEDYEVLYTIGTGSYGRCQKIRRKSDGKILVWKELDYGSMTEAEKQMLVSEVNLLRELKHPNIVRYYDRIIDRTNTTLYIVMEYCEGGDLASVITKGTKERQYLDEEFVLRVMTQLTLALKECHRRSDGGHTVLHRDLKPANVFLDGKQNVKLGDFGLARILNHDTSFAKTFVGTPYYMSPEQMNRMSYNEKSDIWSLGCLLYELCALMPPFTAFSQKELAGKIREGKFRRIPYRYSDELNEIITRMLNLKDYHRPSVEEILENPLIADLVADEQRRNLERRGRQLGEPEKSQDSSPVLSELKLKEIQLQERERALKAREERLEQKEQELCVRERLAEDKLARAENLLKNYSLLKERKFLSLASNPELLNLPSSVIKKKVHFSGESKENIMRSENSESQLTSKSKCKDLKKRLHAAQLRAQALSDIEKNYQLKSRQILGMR
# [16] = target: T5, Serine/threonine-protein kinase Nek2 (Homo sapiens); details: at 10 µM
# [17] = target: T6, Serine/threonine-protein kinase Nek3 (Homo sapiens) (UniProt P51956); details: at 1 µM
# T6 sequence (whole entry): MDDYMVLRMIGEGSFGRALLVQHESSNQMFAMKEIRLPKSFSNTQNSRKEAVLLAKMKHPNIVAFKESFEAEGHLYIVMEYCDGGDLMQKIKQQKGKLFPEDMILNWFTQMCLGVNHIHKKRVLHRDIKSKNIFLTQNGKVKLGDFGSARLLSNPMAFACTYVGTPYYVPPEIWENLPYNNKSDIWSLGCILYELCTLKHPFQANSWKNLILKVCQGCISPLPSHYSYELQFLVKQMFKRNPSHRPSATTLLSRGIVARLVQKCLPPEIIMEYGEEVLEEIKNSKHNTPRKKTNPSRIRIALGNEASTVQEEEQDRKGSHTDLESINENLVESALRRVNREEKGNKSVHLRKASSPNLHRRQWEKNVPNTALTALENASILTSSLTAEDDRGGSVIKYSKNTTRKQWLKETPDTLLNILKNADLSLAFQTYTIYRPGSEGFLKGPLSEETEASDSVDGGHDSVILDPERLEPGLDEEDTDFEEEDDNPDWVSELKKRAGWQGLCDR
# [18] = target: T6, Serine/threonine-protein kinase Nek3 (Homo sapiens); details: at 10 µM
# [19] = target: Serine/threonine-protein kinase tousled-like 2 (Homo sapiens) (UniProt Q86UE8); details: at 1 µM
# [20] = target: Serine/threonine-protein kinase tousled-like 2 (Homo sapiens) (UniProt Q86UE8); details: at 10 µM
# Sequence of Serine/threonine-protein kinase tousled-like 2 (Homo sapiens) (Q86UE8 whole entry, looked up): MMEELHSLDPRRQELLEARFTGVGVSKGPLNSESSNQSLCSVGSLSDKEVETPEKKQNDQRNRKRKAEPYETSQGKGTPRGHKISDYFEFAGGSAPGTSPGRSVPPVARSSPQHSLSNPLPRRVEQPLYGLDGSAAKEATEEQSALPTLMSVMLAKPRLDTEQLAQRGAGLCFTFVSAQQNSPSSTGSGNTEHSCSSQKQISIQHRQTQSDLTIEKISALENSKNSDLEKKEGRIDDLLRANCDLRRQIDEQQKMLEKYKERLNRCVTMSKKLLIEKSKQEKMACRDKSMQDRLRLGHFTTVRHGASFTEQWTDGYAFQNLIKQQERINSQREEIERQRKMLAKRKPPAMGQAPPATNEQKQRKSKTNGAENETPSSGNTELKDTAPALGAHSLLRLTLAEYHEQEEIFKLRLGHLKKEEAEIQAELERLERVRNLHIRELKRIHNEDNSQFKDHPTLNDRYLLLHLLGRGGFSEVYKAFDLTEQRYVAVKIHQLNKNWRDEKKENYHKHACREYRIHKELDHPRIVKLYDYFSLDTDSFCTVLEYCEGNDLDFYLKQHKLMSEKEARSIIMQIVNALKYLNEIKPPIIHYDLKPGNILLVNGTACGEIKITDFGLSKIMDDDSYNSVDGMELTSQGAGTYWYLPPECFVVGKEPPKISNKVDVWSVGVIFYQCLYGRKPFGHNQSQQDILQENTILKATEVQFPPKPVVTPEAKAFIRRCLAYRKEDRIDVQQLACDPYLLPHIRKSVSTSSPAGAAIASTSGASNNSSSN
# Sequence of Serine/threonine-protein kinase 24 (Homo sapiens) (Q9Y6E0 whole entry, looked up): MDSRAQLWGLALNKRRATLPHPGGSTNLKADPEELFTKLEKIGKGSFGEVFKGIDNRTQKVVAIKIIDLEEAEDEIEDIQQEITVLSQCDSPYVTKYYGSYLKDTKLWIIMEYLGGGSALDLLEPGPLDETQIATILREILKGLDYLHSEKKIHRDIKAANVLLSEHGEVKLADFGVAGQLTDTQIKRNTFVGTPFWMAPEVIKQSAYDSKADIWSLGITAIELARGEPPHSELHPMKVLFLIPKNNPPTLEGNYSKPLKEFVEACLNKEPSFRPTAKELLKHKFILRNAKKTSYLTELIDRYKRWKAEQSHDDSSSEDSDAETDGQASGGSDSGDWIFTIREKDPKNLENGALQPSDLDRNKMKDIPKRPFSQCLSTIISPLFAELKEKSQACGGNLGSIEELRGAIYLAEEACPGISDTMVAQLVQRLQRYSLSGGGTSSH
# Sequence of MAP kinase-interacting serine/threonine-protein kinase 2 (Homo sapiens) (Q9HBH9 whole entry, looked up): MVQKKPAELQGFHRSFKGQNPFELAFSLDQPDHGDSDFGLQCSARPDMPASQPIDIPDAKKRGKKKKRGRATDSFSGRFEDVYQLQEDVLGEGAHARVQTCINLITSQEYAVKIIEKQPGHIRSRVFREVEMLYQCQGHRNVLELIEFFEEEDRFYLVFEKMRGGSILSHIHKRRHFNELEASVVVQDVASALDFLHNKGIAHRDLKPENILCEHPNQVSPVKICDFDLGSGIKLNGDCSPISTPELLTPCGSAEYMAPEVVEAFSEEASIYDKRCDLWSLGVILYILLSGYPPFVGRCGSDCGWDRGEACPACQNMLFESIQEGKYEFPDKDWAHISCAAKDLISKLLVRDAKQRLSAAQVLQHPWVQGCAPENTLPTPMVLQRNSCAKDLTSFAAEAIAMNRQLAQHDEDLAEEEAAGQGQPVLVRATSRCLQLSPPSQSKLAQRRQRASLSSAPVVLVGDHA
# Sequence of Hepatocyte growth factor receptor (Homo sapiens) (P08581 whole entry): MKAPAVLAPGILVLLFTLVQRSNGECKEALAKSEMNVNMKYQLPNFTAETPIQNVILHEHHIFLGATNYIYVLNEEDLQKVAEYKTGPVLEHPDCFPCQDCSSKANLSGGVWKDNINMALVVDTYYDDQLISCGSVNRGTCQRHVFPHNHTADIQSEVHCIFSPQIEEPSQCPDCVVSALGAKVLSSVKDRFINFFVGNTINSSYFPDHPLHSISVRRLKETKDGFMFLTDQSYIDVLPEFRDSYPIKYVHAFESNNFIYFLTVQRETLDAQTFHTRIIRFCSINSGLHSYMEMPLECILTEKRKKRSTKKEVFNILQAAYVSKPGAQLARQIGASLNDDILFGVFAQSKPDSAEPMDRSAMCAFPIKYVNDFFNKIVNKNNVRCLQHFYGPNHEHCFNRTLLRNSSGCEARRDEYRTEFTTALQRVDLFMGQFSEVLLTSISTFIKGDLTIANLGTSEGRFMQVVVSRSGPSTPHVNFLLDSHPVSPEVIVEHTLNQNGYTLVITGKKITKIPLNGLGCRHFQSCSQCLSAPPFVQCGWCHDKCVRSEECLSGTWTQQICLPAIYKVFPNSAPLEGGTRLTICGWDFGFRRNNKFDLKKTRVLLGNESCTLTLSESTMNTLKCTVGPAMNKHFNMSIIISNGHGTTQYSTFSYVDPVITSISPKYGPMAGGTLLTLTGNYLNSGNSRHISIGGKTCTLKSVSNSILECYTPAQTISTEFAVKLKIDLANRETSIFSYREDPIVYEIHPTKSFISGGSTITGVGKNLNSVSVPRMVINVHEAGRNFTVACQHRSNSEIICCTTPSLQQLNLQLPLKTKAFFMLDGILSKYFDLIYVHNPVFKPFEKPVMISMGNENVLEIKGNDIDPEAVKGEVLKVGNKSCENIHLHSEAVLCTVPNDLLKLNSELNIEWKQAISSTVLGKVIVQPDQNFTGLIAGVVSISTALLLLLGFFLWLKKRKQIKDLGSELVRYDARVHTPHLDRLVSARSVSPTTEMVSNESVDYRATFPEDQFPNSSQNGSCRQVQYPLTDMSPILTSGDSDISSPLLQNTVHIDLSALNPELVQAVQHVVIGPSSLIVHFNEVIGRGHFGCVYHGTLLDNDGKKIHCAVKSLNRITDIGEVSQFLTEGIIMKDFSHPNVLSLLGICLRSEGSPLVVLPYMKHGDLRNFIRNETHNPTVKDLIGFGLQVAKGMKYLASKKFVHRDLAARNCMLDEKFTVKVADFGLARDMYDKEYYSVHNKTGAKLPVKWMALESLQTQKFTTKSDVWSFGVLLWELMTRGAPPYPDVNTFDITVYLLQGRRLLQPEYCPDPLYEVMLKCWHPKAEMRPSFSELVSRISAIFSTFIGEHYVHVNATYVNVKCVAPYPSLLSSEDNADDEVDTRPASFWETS
SMILES,residual activity [1],residual activity [2],residual activity [3],residual activity [4],residual activity [5],residual activity [6],residual activity [7],residual activity [8],residual activity [9],residual activity [10],residual activity [11],residual activity [12],residual activity [13],residual activity [14],residual activity [15],residual activity [16],residual activity [17],residual activity [18],residual activity [19],residual activity [20]
O=C1NC(=O)/C(=C/c2ccc3c(c2)OC(F)(F)O3)S1,106%,102%,60%,70%,110%,95%,87%,78%,109%,96%,110%,89%,80%,82%,97%,94%,117%,88%,112%,97%
Nc1cccc(-c2cc3c(Oc4cccc(O)c4)ncnc3[nH]2)c1,99%,69%,65%,23%,81%,35%,63%,22%,68%,20%,73%,17%,54%,25%,97%,71%,42%,23%,90%,87%
N#C/C(=C(\N)Sc1ccc(N)cc1)c1ccccc1C(F)(F)F,76%,80%,70%,62%,94%,94%,98%,90%,102%,106%,86%,84%,64%,68%,93%,91%,75%,103%,98%,93%
CO[C@H]1C[C@@H]2CC[C@@H](C)[C@@](O)(O2)C(=O)C(=O)N2CCCC[C@H]2C(=O)O[C@H]([C@H](C)C[C@@H]2CC[C@@H](O)[C@H](OC)C2)CC(=O)[C@H](C)/C=C(\C)[C@@H](O)[C@@H](OC)C(=O)[C@H](C)C[C@H](C)/C=C/C=C/C=C/1C,94%,84%,64%,76%,101%,93%,95%,105%,105%,88%,87%,86%,97%,112%,83%,81%,113%,64%,92%,83%
Cn1cnc2cc3c(Nc4cccc(Br)c4)ncnc3cc21,98%,92%,78%,80%,79%,58%,85%,68%,26%,13%,104%,85%,89%,106%,87%,109%,111%,74%,103%,92%
O=Nc1c(-c2c(O)[nH]c3ccccc23)[nH]c2ccccc12,6%,0%,42%,10%,-2%,-3%,86%,13%,62%,18%,58%,5%,70%,18%,93%,83%,86%,94%,60%,14%
O=c1cc(-c2cccc3c2Sc2ccccc2S3)oc(N2CCOCC2)c1,92%,93%,98%,81%,99%,89%,106%,120%,100%,94%,106%,96%,93%,64%,96%,92%,92%,99%,96%,96%
